Results published in ChEMBL document CHEMBL3988442, “University of Dundee, Small-Polar-MMV Screening Library” (2021).
Among all 69,000 compounds or so, about 1,000 (1.4%) showed an effect of 50% or more. The entries come from a sample that favours strong results as a whole.

Tested on: Leishmania donovani
Assay: Leishmania intramacrophage assay
Format: functional, organism-based
Parameters: scale not given: in the data most compounds retested in dose-response had high values

## COCC1CC2(CCN(Cc3nccn3C)CC2)CN1c1ncccn1.O=C(O)C(F)(F)F (centres undefined)
30.3 µM, […]
  Percent Effect: 11.88%

## CC(=O)c1c(C)nn(CC(=O)N2CCCC2c2ccc(C(N)=O)s2)c1C (centres undefined)
30.3 µM, […]
  Percent Effect: 42.8%

## Cc1n[nH]c2ncc(CNC3CCCN(c4ncccn4)C3)cc12.Cl (centres undefined)
30.3 µM, […]
  Percent Effect: 15.17%

## Cc1cnc(N2CCn3c(CN4CCOCC4)nnc3C2)nc1.O=C(O)C(F)(F)F
30.3 µM, […]
  Percent Effect: 30.81%

## COC(=O)CNC(=O)Cn1ccc2ccc(F)cc21
30.3 µM, […]
  Percent Effect: 14.64%

## CC(NC1CCN(CC(=O)N(C)C)CC1)c1cnn(C(C)C)c1 (centres undefined)
30.3 µM, […]
  Percent Effect: -44.29%

## Cc1cc(Cl)cc(C)c1CNC1CCN(CC(=O)N(C)C)CC1
30.3 µM, […]
  Percent Effect: 66.45%

## Cc1nc(-c2c(C)noc2C)cc(C2CCN(CC(=O)N(C)C)CC2)n1
30.3 µM, […]
  Percent Effect: 31.09%

## CC(C)Oc1cc(N2CCC(C(N)=O)CC2)nc(N)n1
30.3 µM, […]
  Percent Effect: 14.18%

## COc1ccc(C2CCCN2C(=O)c2cc3c([nH]c2=O)CCC3)cc1 (centres undefined)
30 µM, 30.03 µM
  Percent Effect: 22.34%

## O=C1CC2(CCSC2)C(=O)N1Cc1coc(-c2ccccc2)n1 (centres undefined)
30.3 µM, […]
  Percent Effect: 4.889%

## CNC(=O)N1CCCCC1CCNS(C)(=O)=O (centres undefined)
30.3 µM, […]
  Percent Effect: 6.391%

## Cc1nn(C)c(N(C)C)c1CNCc1ccccc1Cn1cncn1
30 µM, 30.03 µM
  Percent Effect: 20.9%

## Cc1ccc(C(C(=O)O)N2CCCN(Cc3ccccn3)CC2)c(F)c1 (centres undefined)
30.3 µM, […]
  Percent Effect: 23.66%

## O=C(O)C(c1ccc(Cl)c(F)c1)N1CCN(Cc2ccccn2)CC1 (centres undefined)
30.3 µM, […]
  Percent Effect: 61.2%

## Cc1cc(F)c(C(C(=O)O)N2CCN(Cc3ccccn3)CC2)cc1Cl (centres undefined)
30.3 µM, […]
  Percent Effect: 5.04%

## COCCC(=O)N1CCCC1c1nccc(C)n1 (centres undefined)
30.3 µM, […]
  Percent Effect: 11.84%

## Cl.Fc1ccc(F)c(CN2CCC(c3cc4ncccc4cn3)CC2)c1
30.3 µM, […]
  Percent Effect: 33.05%

## Cl.Fc1cccc(CN2CCC(c3cc4ncccc4cn3)CC2)c1F
30.3 µM, […]
  Percent Effect: 51.12%

## Fc1cc(F)cc(CN2CCC(c3cc4ncccc4cn3)CC2)c1
30.3 µM, […]
  Percent Effect: 29.54%

## Cn1nnnc1SCC(=O)N1CCN(C(=O)C2CC2c2cccs2)CC1 (centres undefined)
30.3 µM, […]
  Percent Effect: -0.756%

## Cc1cnn(CCNCC(O)c2ccc3c(c2)OCCO3)c1 (centres undefined)
30.3 µM, […]
  Percent Effect: -28.04%

## O[C@@H]1CN(CC2=Cc3cc(Cl)ccc3OC2)CC[C@H]1N1CCCCCC1
30.3 µM, […]
  Percent Effect: 44.96%

## CN1CCN([C@@H]2CCN(Cc3ccc4cc(F)ccc4n3)C[C@H]2O)CC1
30.3 µM, […]
  Percent Effect: 33.38%

## CN1CCN([C@@H]2CCN(CC3=Cc4cc(Cl)ccc4OC3)C[C@H]2O)CC1
30.3 µM, […]
  Percent Effect: 96.13%

## Cc1c(O)cccc1C(=O)N1CCCC2(C1)C(=O)N(C)c1ccccc12 (centres undefined)
30.3 µM, […]
  Percent Effect: 10.13%

## CNc1ncccc1C(=O)N1CCCC2(C1)C(=O)N(C)c1ccccc12 (centres undefined)
30.3 µM, […]
  Percent Effect: 63.07%

## CN1C(=O)C2(CCCN(C(=O)c3cccnc3O)C2)c2ccccc21 (centres undefined)
30.3 µM, […]
  Percent Effect: 4.492%

## O=C(NCC1(O)CCOc2ccccc21)Nc1ccccc1 (centres undefined)
30.3 µM, […]
  Percent Effect: 35.58%

## CN(CCO)C[C@@H]1CN(C(=O)c2cccc(OC(F)F)c2)C[C@@H]1CO
30.3 µM, […]
  Percent Effect: 59.47%

## COCCN(C)C[C@@H]1CN(C(=O)c2cccc(Cl)c2)C[C@@H]1CO
30.3 µM, […]
  Percent Effect: -8.073%

## COCCN(C)C[C@@H]1CN(C(=O)c2cccc(C#N)c2)C[C@@H]1CO
30.3 µM, […]
  Percent Effect: -5.773%

## COc1ccc(C(=O)N2CCCC2c2cnn(C)c2)cn1 (centres undefined)
30 µM
  Percent Effect: 3.221%

## CN(Cc1ccco1)Cc1ccccc1CNC(=O)c1cnccn1
30.3 µM, […]
  Percent Effect: 16.56%

## CC(C)N(CCO)C(=O)c1cc(COc2ccc3c(c2)CCCC3)on1
30.3 µM, […]
  Percent Effect: 15.58%

## O=C(NCCc1cccnc1)C1CCCN(Cc2ccco2)C1 (centres undefined)
30.3 µM, […]
  Percent Effect: -19.49%

## Cc1cnccc1NCCNC(=O)C1CCCN(Cc2ccco2)C1 (centres undefined)
30.3 µM, […]
  Percent Effect: 54.03%

## O=C(NCCCc1ccncc1)C1CCCN(Cc2ccco2)C1 (centres undefined)
30 µM, 30.03 µM
  Percent Effect: 28.63%

## CCN(C)c1ncnc2c1CCN(C(=O)c1cnccn1)CC2.O=C(O)C(F)(F)F
30.3 µM, […]
  Percent Effect: 16.93%

## Cc1ncoc1C(=O)N1C[C@H]2CCC[C@@]2(COCC2CCOCC2)C1
30 µM, 30.03 µM
  Percent Effect: 24.66%

## CN1C(=O)CCCC12CCCN(C(=O)c1cccc(C(F)(F)F)c1)C2 (centres undefined)
30.3 µM, […]
  Percent Effect: 25.18%

## CC(CCc1ccccc1)NC(=O)CNCCCN(C)C.O=C(O)C(=O)O (centres undefined)
30.3 µM, […]
  Percent Effect: -24.91%

## CN(C)CCNCCC(Cc1ccccc1)C1CCOC(C)(C)C1.O=C(O)C(=O)O (centres undefined)
30.3 µM, […]
  Percent Effect: 11.95%

## CCN(CC)CCNCC1CCOC(C)(C)C1 (centres undefined)
30.3 µM, […]
  Percent Effect: 12.8%

## CN(C)CCCNCCC(c1ccccc1)C1CCOC(C)(C)C1.O=C(O)C(=O)O (centres undefined)
30.3 µM, […]
  Percent Effect: 97.24%

## CN(C)CCNCCC(c1ccccc1)C1CCOC(C)(C)C1.O=C(O)C(=O)O (centres undefined)
30.3 µM, […]
  Percent Effect: 94.59%

## CN(C)CCCNCCC(Cc1ccccc1)C1CCOC(C)(C)C1.O=C(O)C(=O)O (centres undefined)
30.3 µM, […]
  Percent Effect: 91.79%

## CN(C)CCNCC1CCOC(C)(C)C1 (centres undefined)
30.3 µM, […]
  Percent Effect: -2.235%

## CN(C)CCCNC(=O)C(c1cccc(F)c1)N(C)C (centres undefined)
30.3 µM, […]
  Percent Effect: 17.93%

## CN(C)CCCNCC1CCOC(C)(C)C1 (centres undefined)
30.3 µM, […]
  Percent Effect: 10.54%

## C[C@@H]1CN(C(=O)C2CCS(=O)(=O)CC2)C[C@@]1(O)C1CC1
30.3 µM, […]
  Percent Effect: -11.49%

## Cc1nc(C)n(CC2CCCCN2CCCO)n1 (centres undefined)
30.3 µM, […]
  Percent Effect: -18.17%

## CC(=O)Nc1cc2c(cc1C)OCO2
30.3 µM, […]
  Percent Effect: 3.338%

## Cc1ccc(F)cc1NS(=O)(=O)c1cc2c(c(C(=O)O)c1)OCCO2
30 µM
  Percent Effect: 10.19%

## CN1CCO[C@@H]2CN(C(=O)NCc3ccccc3)CC[C@@H]2C1.O=C(O)C(F)(F)F
30.3 µM, […]
  Percent Effect: 14.01%

## O=C(N1CCCC1)N1C[C@H]2CCC[C@@]2(COCc2ccccn2)C1.O=C(O)C(F)(F)F
30.3 µM, […]
  Percent Effect: 12.71%

## Cc1ccc(CN2CC[C@@H]3OCCN(Cc4ccncc4)[C@H]3CC2)s1.O=C(O)C(F)(F)F.O=C(O)C(F)(F)F.O=C(O)C(F)(F)F
30.3 µM, […]
  Percent Effect: -14.43%

## CS(=O)(=O)NCCCNC(=O)NCc1ccccc1
30 µM
  Percent Effect: 13.69%

## CN(C)CC(=O)N1CC2(CCN(C(=O)Nc3ccccc3)C2)C1.O=C(O)C(F)(F)F
30.3 µM, […]
  Percent Effect: 27.48%

## Cc1nnc([C@]23COC[C@H]2CN(Cc2cnn(C)c2)C3)o1.O=C(O)C(F)(F)F
30.3 µM, […]
  Percent Effect: 10.4%

## Cc1ccc(CNCC2CCN(CC(O)c3ccccc3)CC2)o1 (centres undefined)
30 µM
  Percent Effect: 53.67%

## COc1cccc(CNCC2CCN(CC(C)O)CC2)c1OC (centres undefined)
30 µM
  Percent Effect: -4.893%

## CC(O)CN1CCC(CNCc2ccccc2F)CC1 (centres undefined)
30 µM
  Percent Effect: 14.91%

## COc1ccc(CNCC2CCN(CC(C)O)CC2)c2ccccc12 (centres undefined)
30 µM, 30.03 µM
  Percent Effect: 95.94%

## CC(O)CN1CCC(CNCc2ccccc2Cl)CC1 (centres undefined)
30 µM
  Percent Effect: 7.148%

## Cc1ncccc1CNCC1CCN(CC(O)c2ccccc2)CC1 (centres undefined)
30 µM, 30.03 µM
  Percent Effect: 43.15%

## Cc1noc(C)c1CNCC1CCN(CC(O)c2ccccc2)CC1 (centres undefined)
30 µM, 30.03 µM
  Percent Effect: 48.93%

## CC(O)CN1CCC(CNCc2ccccc2Br)CC1 (centres undefined)
30 µM, 30.03 µM
  Percent Effect: 58.06%

## CCOc1ccccc1CNCC1CCN(CC(C)O)CC1 (centres undefined)
30 µM
  Percent Effect: 14.79%
